Records with an inconclusive call do not appear. A number with no mark means an inactive call. Active and inactive are the calls of the source. Calls come from the whole dose curve; as a rule, active = well fitted activation curve with a large enough effect; inconclusive = small, poorly fitted or top-dose-only effect; inactive = no such curve, though single readings can be large or run the other way. Starred links: 1 amine or outer side, 2 acyl side, 3 side chain; linkers in the order of their positions; H or OH if unused. Positions of bridges follow the written chain, without caps; N, C: chain ends. Non-standard residues stand in square brackets, D forms with d. Residues, ends and D or L forms follow the SMILES beside them. Chains are numbered I, II in the order given. Actinocin(9to1) = Cc1c2oc3c(C)ccc(C(=O)[*:1])c3nc-2c(C(=O)[*:2])c(N)c1=O; NMeV = CN[C@H](C(=O)O)C(C)C; Sar = CNCC(=O)O
Each molecule was assayed against Cellular tumor antigen p53 (Homo sapiens) (UniProt P04637) (assay: Primary qHTS for small molecule compounds that upregulate eGFP-tagged delta133p53alpha (in N-terminal) cells. (AID 2060322; note: nearly all actives have a fitted effect of over 75% in size;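 for activation: series mostly up to about 56 µM; 0% = DMSO vehicle and 100% = reference activator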)). Conditions: NCI-H358 eGFP-delta133p53alpha fluorescence, 24 h; activation: hits give high values.
Sequence of Cellular tumor antigen p53 (Homo sapiens) (P04637 whole entry, looked up): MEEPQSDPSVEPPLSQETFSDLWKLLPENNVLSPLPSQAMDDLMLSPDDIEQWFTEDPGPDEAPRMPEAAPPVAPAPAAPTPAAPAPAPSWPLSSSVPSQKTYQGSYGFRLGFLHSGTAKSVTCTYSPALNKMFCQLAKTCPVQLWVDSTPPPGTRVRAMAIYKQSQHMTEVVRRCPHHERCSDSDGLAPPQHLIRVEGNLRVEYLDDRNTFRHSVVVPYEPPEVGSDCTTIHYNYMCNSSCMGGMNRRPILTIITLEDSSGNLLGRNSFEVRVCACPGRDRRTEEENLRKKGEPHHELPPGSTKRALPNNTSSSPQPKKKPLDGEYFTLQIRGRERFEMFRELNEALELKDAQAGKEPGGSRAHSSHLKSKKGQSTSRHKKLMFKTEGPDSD
In short: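 NCI-H358 cells pre-induced 24 h with 10 ng/ml doxycycline to express N-terminal eGFP-delta133p53alpha, then dosed 24 h at 37C without doxycycline; fixed, Hoechst-stained, GFP intensity by laser scanning cytometry, normalized to DMSO (0%) and 57.5 uM 5-azacytidine (100%).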
For `NCC(=O)O`, the activation was 13%.
With `O=c1[nH]c(=O)n([C@H]2C[C@@H](O)[C@@H](CO)O2)cc1I` the activation was 6.89%.
With `CCc1cnn2c(NCc3ccc[n+]([O-])c3)cc(N3CCCC[C@@H]3CCO)nc12` the Potency was 0.0685 µM (active).
Molecule `COc1ccc(-c2oc3c(CC=C(C)C)c(OC4O[C@H](CO)[C@@H](O)[C@H](O)[C@@H]4O)cc(O)c3c(=O)c2OC2O[C@@H](C)[C@H](O)[C@@H](O)[C@@H]2O)cc1` (stereo not given in full) has an activation of -27.6%.
In the case of `CC(C)OC(=O)CCCC=CC[C@@H]1[C@H](C=C[C@@H](O)COc2cccc(C(F)(F)F)c2)[C@H](O)C[C@@H]1O`, the activation is reported as -7.59%.
Molecule `CCOc1cc(OCC)c(C(=O)CCC(=O)O)cc1OCC` has an activation of -15.3%.
With `COc1ccccc1OC(=O)Oc1ccccc1OC` the activation was 6.69%.
In the case of `O=C(O)CCCc1ccccc1`, the activation is reported as 20.9%.
`O=C1CN(/N=C/c2ccc([N+](=O)[O-])o2)C(=O)N1` gave an activation of -7.53%.
`CCCCN1CCCC1C(=O)Nc1c(C)cc(C)cc1C` (stereo not given) showed an activation of 27.6%.
In the case of `CC(=O)N[C@@H](Cc1ccc(O)cc1)C(=O)O`, the activation is reported as 0.837%.
With `NC(=O)C(c1ccccc1)(c1ccccc1)[C@@H]1CCN(CCc2ccc3c(c2)CCO3)C1` the Potency was 19.5 µM (active).
With `Cc1ccc2c(Cl)cc(Cl)c(O)c2n1` the activation was 7.34%.
Molecule `O=C(O)CC(O)C(=O)O` (stereo not given) has an activation of -26.6%.
`CC[C@H](c1ccc(O)cc1)[C@@H](CC)c1ccc(O)cc1` was tested, and the Potency was 12.3 µM (active).
`CC1(C)OC(=O)NC1=O` showed an activation of -15.3%.
For `O=C(O)CN1C(=O)c2cccc3cccc(c23)C1=O`, the activation was -6.69%.
Work on `CCOC(=O)O[C@]1(C(=O)OCCl)CC[C@@H]2[C@H]3CCC4=CC(=O)C=C[C@]4(C)[C@@H]3[C@@H](O)C[C@@]21C` yielded an activation of -2.28%.
`O=C(C=Cc1ccc(/C=C/C(=O)Nc2ccc(C3=NCCN3)cc2)cc1)Nc1ccc(C2=NCCN2)cc1` was tested, and the activation was -8.95%.
`CN(C)CCCSc1ccccc1NC(=O)/C=C/c1ccccc1` was tested, and the activation was -10%.
`CC(=O)N(c1onc(C)c1C)S(=O)(=O)c1ccc(N)cc1` was tested, and the activation was -0.565%.
`Cc1c2oc3c(C)ccc(C(=O)N[C@@H]4C(=O)N[C@H](C(C)C)C(=O)N5CCC[C@H]5C(=O)N(C)CC(=O)N(C)[C@@H](C(C)C)C(=O)O[C@@H]4C)c3nc-2c(C(=O)N[C@@H]2C(=O)N[C@H](C(C)C)C(=O)N3CCC[C@H]3C(=O)N(C)CC(=O)N(C)[C@@H](C(C)C)C(=O)O[C@@H]2C)c(N)c1=O` (I: T[dV]P[Sar][NMeV] / II: T[dV]P[Sar][NMeV]; ester I:1-I:C, II:1-II:C; linker I:N-II:N via Actinocin(9to1)) was tested, and the Potency was 0.011 µM (active).
For `CCNC(=O)Nc1ccc(-c2nc3c(c(N4CCOC[C@H]4C)n2)CCN(C2COC2)C3)cc1`, the activation was 5.73%.
For `CC(=O)N(CC(=O)N(C)C)c1ccccc1`, the activation was -7.53%.
`CN(C)C(=O)Nc1ccc(Cl)c(Cl)c1` gave an activation of 13.4%.
With `CCOc1ccccc1O[C@H](c1ccccc1)[C@H]1CNCCO1` the activation was -13%.
With `CC1(C)OC(=O)Nc2ccc(Br)cc21` the activation was 3.95%.
Work on `O=C(Nc1cccc2c(=O)cc(-c3nn[nH]n3)oc12)c1ccc(OCCCCc2ccccc2)cc1` yielded an activation of -4.79%.
`CCOC(=O)Nc1ccc2c(c1)N(C(=O)CCN1CCOCC1)c1ccccc1S2` was tested, and the activation was 4.18%.
`CC(C)NC[C@@H](O)COc1ccc(CC(N)=O)cc1` gave an activation of -20.9%.
`CCCCOC(=O)c1ccc(N)cc1` was tested, and the activation was 19.8%.
In the case of `CCC1NC(=O)c2cc(S(N)(=O)=O)c(Cl)cc2N1` (stereo not given), the activation is reported as -21.8%.
For `COc1ccc(-c2ccc(-c3cn(C(=O)N4CCCCC4c4ccccc4)nn3)cc2)cc1` (stereo not given), the activation was -8.11%.
In the case of `CC(=O)Oc1cccc(C)c1`, the activation is reported as -28.8%.
`Cc1nc(NC(=O)N2CCC[C@@H]2C(N)=O)sc1-c1ccnc(C(C)(C)C(F)(F)F)c1` showed an activation of -9.38%.
With `C=CCn1c(=O)n([C@@H]2O[C@H](CO)[C@@H](O)[C@H]2O)c2nc(N)[nH]c(=O)c21` the activation was -0.565%.
Work on `Cc1ccc(O)c(-n2nc3ccccc3n2)c1` yielded an activation of 7.53%.
`CC(=O)OC[C@H]1O[C@@H](n2cnc(N)nc2=O)[C@H](OC(C)=O)[C@@H]1OC(C)=O` showed an activation of -22.3%.
In the case of `c1ccc2sc(SN3CCOCC3)nc2c1`, the activation is reported as 8.37%.
`O=C(CN1C(=O)C2(CCCC2)NCC1c1cc(F)cc(F)c1)Nc1ccc2c(c1)CC1(C2)C(=O)Nc2ncccc21` (stereo not given) gave an activation of 0.477%.
Potency is the fitted concentration of half-maximal effect.
